Data: PubChem BioAssay (NCI)
The panel holds about 83,000 compounds, 20% with a hit somewhere; the sample as a whole holds those more often.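 Each cell line was grown in a 96-well plate and treated with one concentration of compound for 48 hours. Values below 10 were considered active.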 Values without a mark were called inactive. Activity calls are given as the source filed them.

Each molecule was assayed on NCI-H522 lung (assay: NCI-60 one-dose screen, 48 h (100 = growth as untreated, 0 = no growth, -100 = all killed)). Conditions: 10 µM.

| Structure (SMILES) | growth |
| --- | --- |
| Cc1ccc(C)c(COc2cc(NC(=O)c3ccc4c(c3)OCO4)ccc2N(C)S(C)(=O)=O)c1 | -15.9% (active) |
| CCOC(=O)c1cc(C(=O)c2ccc(Cl)cc2)n2ccc(-c3cc[n+](CC(=O)c4ccc(OC)cc4)cc3)cc12 | 70.8% |
| Clc1ccc(C2=NN=C3C(Cc4ccccc4)=Nc4ccccc4N3C2)cc1 | 38.4% |
| O=C1c2ccccc2C(=O)c2c1ccc(C(Br)Br)c2[N+](=O)[O-] | 64.1% |
| COc1ccc(-c2nc(-c3nc4ccc(C)cc4[nH]3)cc3c2[nH]c2ccccc23)cc1 | 14.7% |
| C(=N\Nc1ncnc2sc3c(c12)CCNC3)/c1cccc2ccccc12 | 97% |
| CC(=O)N[C@H](C(=O)N[C@@H](CCCNC(=N)N)C(=O)N[C@@H](CCCCN)C(=O)N[C@@H](CCCNC(=N)N)C(=O)NC(C(=O)N[C@@H](CC(C)C)C(=O)N[C@@H](CCCNC(=N)N)C(=O)N[C@@]1(C)CCC/C=C\CCC[C@@](C)(C(=O)N[C@@H](CCCNC(=N)N)C(=O)N[C@@H](CCC(=O)O)C(=O)N[C@@H](CC(C)C)C(=O)N[C@H](C(=O)N[C@@H](CCC(=O)O)C(N)=O)C(C)C)NC(=O)[C@H](CCC(N)=O)NC(=O)[C@H](CC(C)C)NC(=O)[C@H](CC(C)C)NC1=O)[C@@H](C)O)C(C)C (stereo not given in full) | 36.5% |
| Cc1noc(C)c1CSc1ccccc1C(=O)N1CCN(c2cccc(C(F)(F)F)c2)CC1 | 62% |
| C=CCn1c(SCC(=O)Nc2ccc(C(=O)/C=C/c3ccc(OC)cc3)cc2)nnc1-c1ccc(OC)c(OC)c1 | 65.6% |
| CNC(=O)c1cc(Oc2ccc3c(c2)sc2nc(-c4ccc(N)cc4)cn23)ccn1 | -22.6% (active) |
| C/C(=N\O)c1ccc(NC(=O)CSc2nnc(-c3ccccc3)n2-c2ccccc2)cc1 | -34.7% (active) |
| CCN(CC)CCCC(C)Nc1c2ccc(Cl)cc2nc2ccc(OC)cc12 (stereo not given) | 21.1% |
| CC[C@@H](C(=O)[C@@H](C)[C@@H](O)[C@H](C)[C@@H]1O[C@@H]([C@@H](CC)C(=O)N(CC)CC)CC[C@@H]1C)C1O[C@]2(C=CC(=O)[C@]3(CC[C@@](C)([C@H]4CC[C@](O)(CC)[C@H](C)O4)O3)O2)[C@H](C)C[C@@H]1C (stereo not given in full) | 8.58% (active) |
| O=S(=O)(Oc1ccc(-c2ccc3sccc3c2)cc1)c1ccccc1 | 87.3% |
| COc1ccc(-c2cc(-c3ccc(Cl)cc3)nc(SCCCCCCC(=O)NO)n2)cc1OC | 45.4% |
| CN1C(=O)C2(Nc3cc(Cl)ccc3S2)c2cc(Cl)ccc21 (stereo not given) | 95.2% |
| Nc1ccc(/C=N/Nc2ccnc3c(O)cccc23)c2cccnc12 | 41.3% |
| CN(C)CCOc1ccccc1NC1=C(Cl)C(=O)C(Nc2ccccc2OCCN(C)C)=C(Cl)C1=O | -53.3% (active) |
| CCn1c(SCCc2ccccc2)nnc1-c1nn(-c2ccc(Cl)cc2Cl)c(-c2ccc(Cl)cc2)c1C | 61.1% |
| C=CCNCCN1C(=O)c2ccc3c4c(ccc(c24)C1=O)C(=O)N(CCNCC=C)C3=O | -79.7% (active) |

| Structure (SMILES) | growth |
| --- | --- |
| COc1cc(C)ccc1Oc1nc(Nc2ccc(N3CCOCC3)cc2)ncc1NC(=O)Nc1cc(C(F)(F)F)cc(C(F)(F)F)c1 | 73.2% |
| COc1cccc(CNc2cccc3cn[nH]c23)c1O | 86.3% |
| NS(=O)(=O)Oc1ccc(NC(=O)C2CCCCCC2)cc1 | 95.6% |
| COc1ccc(-c2n[nH]nc2-c2cc(OC)c3c(c2OC)OCO3)cc1 | -12.8% (active) |
| CCCN(CCC)C(=O)[C@H](CC)[C@@H]1CC[C@@H](C)[C@@H]([C@H](C)[C@@H](O)[C@@H](C)C(=O)[C@H](CC)C2O[C@]3(C=C[C@@H](O)[C@]4(CC[C@@](C)([C@H]5CC[C@](O)(CC)[C@H](C)O5)O4)O3)[C@H](C)C[C@@H]2C)O1 (stereo not given in full) | -11.1% (active) |
| COc1cc(-c2nc3ccccc3o2)cc(CN2CCCCC2)c1O | 65.9% |
| CC(=O)N[C@H](C(=O)N[C@@H](CCCNC(=N)N)C(=O)N[C@@H](CCCCN)C(=O)N[C@@H](CCCNC(=N)N)C(=O)N[C@]1(C)CCC/C=C\CCC[C@@](C)(C(=O)N[C@@H](CC(C)C)C(=O)N[C@@H](CC(C)C)C(=O)N[C@@H](CCC(N)=O)C(=O)N[C@@H](CCC(=O)O)C(=O)N[C@@H](CCCNC(=N)N)C(=O)N[C@@H](CCC(=O)O)C(=O)N[C@@H](CC(C)C)C(=O)N[C@H](C(=O)N[C@@H](CCC(=O)O)C(N)=O)C(C)C)NC(=O)[C@H](CCCNC(=N)N)NC(=O)[C@H](CC(C)C)NC1=O)C(C)C | 96.8% |
| S=C(NCc1ccccc1)NCc1ccccc1 | 82.4% |
| CC(C)c1ccc(C(C)C(=O)N(CC2=C(C(C)c3ccccn3)c3ccccc3C2)C(C)C)cc1 (stereo not given) | 24.9% |
| COc1cc(/C=C2\CCCC3=C2NC(N)=NC3c2cc(OC)c(OC)c(OC)c2)cc(OC)c1OC (stereo not given) | -38% (active) |
| COc1ccc(-c2cc(-c3ccc(Cl)cc3)nc(SCCCC(=O)NO)n2)cc1 | -12.1% (active) |
| CC(C)CCN(CCC(C)C)CC(=O)Nc1ccc(S(=O)(=O)c2ccc(NC(=O)CN(CCC(C)C)CCC(C)C)cc2)cc1 | -64.6% (active) |
| CN(C)CCCOc1ccccc1NC1=C(Cl)C(=O)C(Nc2ccccc2OCCCN(C)C)=C(Cl)C1=O | -67.2% (active) |
| CC(C)(C)c1nn(-c2ccccc2)c2c1CC1(CN2Cc2ccc(Cl)cc2)C(=O)c2ccccc2C1=O | 80.3% |
| N#CCc1csc(Cc2ccccc2)n1 | 88.9% |
| COc1ccc(/C=C/c2nnc(/C=C/c3ccc(OC)c(OC)c3)o2)cc1OC | 9.91% (active) |
| NS(=O)(=O)c1ccc(Br)cc1 | 86.2% |
| CCOC(=O)CC(S(=O)(=O)c1ccccc1)S(=O)(=O)c1ccccc1 | -11.9% (active) |
| Nc1nc(N)c(N)c(Nc2ccc(CCO)cc2)n1 | 91.9% |
| CCN(CC)CCOc1ccc2c(c1O)C(=O)c1ccccc1C2=O | 82.6% |
